Pf growth 96h: P. falciparum growth inhibition at 96 hour, primary screen for plastid delayed-death inhibitors; P. falciparum luciferase reporter growth, 96 h; Potency, µM (series often up to 28.7 µM), actives largely listed as inhibitors; actives 6.9% (n = 320,000)
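Infected RBCs, 2% Hct / 0.05% parasitemia final; luciferase-reporter P. falciparum; cpd 96 h, 37 C, 5% CO2; luciferase detection reagent; luminescence.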
Pf growth 48h: P. falciparum growth inhibition at 48 hours (one generation). actives 5.9% (n = 310,000). Potency, µM (top dose mostly 28.7 µM), actives largely listed as inhibitors. P. falciparum luciferase growth in erythrocytes, 48 h
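Here the parasites carry a stable luciferase gene and grow inside erythrocytes in Albumax-based RPMI medium with compound for one erythrocytic cycle. Activity is scored as loss of luminescent signal.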
AMA1-RON2 inh: AMA1-RON2 (P. falciparum) interaction inhibition | AlphaScreen AMA1-biotinylated RON2 peptide binding | Potency, µM (series often up to 58.2 µM), hits mostly inhibitors | actives 0.2% (n = 360,000); further: nearly all actives have a fitted effect of over 45% in size
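AMA1 (3D7) with his tag at 25 nM final met compounds first, then biotinylated RON2 peptide at 25 nM; detection used donor plus acceptor beads, 10 µg/mL apiece, read by AlphaScreen after 30 min at room temperature.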
HCV inhibitor: HCV inhibition; Huh7.5.1 HCVcc-Cre infection, luciferase reporter, 44 h; Potency, µM (doses to about 41.8 µM), actives largely listed as inhibitors; actives 3.4% (n = 340,000); AID 651820
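HCVcc-Cre virus at an moi near 0.5 was added right after compound to cells cultured 4 h from seeding (1,000 cells/well). Luciferase activity was determined 44 h later, 15 min after substrate addition at RT.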
Hits are given with their value; 0 = inactive; ? = inconclusive; - = no result given; [ ] = dose if it differs, or a comment. Only some compounds are listed: those with a hit (about 11% of all), similar ones and a draw of the others. The call rests on the fitted dose curve; in most records, active means well fitted curve in the direction sought with a large enough effect; inconclusive means small, poorly fitted or top-dose-only effect, or another doubt; inactive means no such curve, though single readings can be large; an effect the other way counts as inactive or inconclusive.

SMILES | Pf growth 96h | Pf growth 48h | AMA1-RON2 inh | HCV inhibitor
CCOc1ccc(N(CC(=O)NC2CC3CCC2C3)S(=O)(=O)c2ccc(C)cc2)cc1 (stereo not drawn) | ? | ? | 0 | 6.31µM
c1ccc2c(CCNc3ncnc4nc[nH]c34)cccc2c1 | 0 | 0 | 0 | 11µM
CC(C)OCCCNc1ncc2c(n1)CC(c1ccc(N(C)C)cc1)CC2=O (stereo not drawn) | 0[5.75 µM] | 0 | 0 | 0
CCOC(=O)C1=C(N)Oc2cc(C)n(CCc3ccc(OC)c(OC)c3)c(=O)c2C1c1cccnc1 (stereo not drawn) | 10µM | 2.3µM | 0 | 0
Cc1cccn2c(=O)c(/C=C(\C#N)S(=O)(=O)c3ccccc3)c(N3CCN(Cc4ccccc4)CC3)nc12 | 15µM | ? | 0 | 0
CC(=O)C1C(=O)c2c(cccc2[N+](=O)[O-])C1=Nc1cccc(Cl)c1 (stereo not drawn) | ? | 1.5µM | 0 | ?
CCOC(=O)C1CCN(C(=O)CSc2nccc(C)n2)CC1 | 0 | 0 | 0 | 0
O=C1Nc2cc(Br)ccc2C1(O)c1ccccc1O (stereo not drawn) | ? | ? | 0 | 0
O=C(CN1C(=O)COc2ccccc21)NCCCN1CCCCC1 | 1µM | 0 | 0 | 0
O=C(NC(=S)Nc1ccc(Br)cn1)c1cncc(Br)c1 | 13µM | 0 | 0 | 0
COCCCNC(=O)N1c2ccccc2Sc2ccccc21 | 0 | 0 | 0 | 0
NC(=O)c1ncn(C2OC(CO)C(O)C2O)n1 (stereo not drawn) | 12µM | ? | - | -
COCCCNC(=O)c1ccc2c(c1)ncn2-c1ccc(C)cc1C | 0 | 12µM | 0 | 0
CCOC(=O)c1c(NC(=O)c2ccoc2C)sc(C(=O)N(C)C)c1C | 10µM | - | 0 | 0
COc1ccc(CN2C(=NC(=O)COc3ccccc3)SC3CS(=O)(=O)CC32)cc1 (stereo not drawn) | ? | ? | 0 | 0
O=C(Nc1ccc(F)cc1F)c1cccn1-c1ncc(C(F)(F)F)cc1Cl | ? | ? | 0 | 0
O=C(CCCN1C(=O)c2ccccc2C1=O)Nc1nnc(C2CC2)s1 | 0 | 0 | 0 | 0
O=C(NCc1ccccc1)c1ccc2nc(-c3ccco3)c(-c3ccco3)nc2c1 | 11.7µM | - | 0 | 0
Cc1cc(C)cc(OCC(=O)Nc2ccc(N3CCCC3)cc2)c1 | 0 | ? | ? | 0
O=C(CCN1CCN(c2ccccc2F)CC1)Nc1ccc2c(c1)OCO2 | 3.29µM | 0 | ? | ?
CCN(CC(=O)Nc1cc(Cl)ccc1C)C(=O)CCS(=O)(=O)c1ccc(C)cc1 | 0 | 0 | 0 | 0
Cc1ccccc1C(=O)N1CCC(C(=O)OCc2ccccn2)CC1 | - | - | 0 | 0
O=C(CCn1ccc2ccccc21)Nc1ccc(N2CCOCC2)cc1 | ? | 13µM | 0 | 0
Cc1ccc(-n2nc3c(=O)n(CC(=O)NCCc4ccccc4C)nc(C)c3c2C)cc1 | 0 | ? | 0 | 5µM
Cc1ccc(OCC(=O)N(c2ccccn2)C2CCCCC2)c(C)c1 | 7.4µM | ? | 0 | 0
SMILES | Pf growth 96h | Pf growth 48h | AMA1-RON2 inh | HCV inhibitor
COc1cc(NC(=O)CSCc2ccccc2)c(C(=O)O)cc1OC | 0 | 0 | 0 | 0
Cc1ccc(C(=O)NCCSc2ccccc2)cc1S(=O)(=O)Nc1ccccc1 | 0 | 0 | 0 | ?
COC(=O)n1c(=O)oc2cc(S(=O)(=O)N3CCCCC3)ccc21 | 0 | 0 | 0 | 0
CCN(CCCNC(=O)C1c2ccccc2C(=O)N(CCOC)C1c1ccc(F)cc1)Cc1ccccc1 (stereo not drawn) | 0 | 0 | 0 | 0
COc1ccc(NC(=O)c2ccco2)cc1NC(=O)c1c(OC)cccc1OC | 2.33µM | 0 | 0 | 0
CCCC(O)(c1ccc(CC)cc1)C(CN1CCOCC1)c1ccccc1 (stereo not drawn) | 0 | 0.928µM | 0 | 0
C=CCc1cccc(CNc2cnc3ccccc3c2)c1O | 0 | ? | 0 | 7.9µM
CC1(c2nnc(-c3ccc(F)cc3)o2)CC(c2ccccc2)=NO1 (stereo not drawn) | 0 | 0 | 0 | ?
CCOc1ccc(N2C(=O)CC(N)C2=O)cc1 (stereo not drawn) | 0 | 0 | 0 | 5µM
COc1cc(C(=O)Oc2c(CN3CCOCC3)cc(Cl)c3cccnc23)cc(OC)c1OC | ? | - | 0 | ?
CCN(CC)S(=O)(=O)c1cccc(N2CC(O)=C(c3ccccc3)C2=N)c1 | 2.6µM | 2.6µM | 0 | 0
Cc1nc(SCC(=O)N2c3ccccc3NC(=O)CC2C)c2c(C)c(C)sc2n1 (stereo not drawn) | 13.1µM | ? | 0 | 0
Cc1ccccc1C(=O)NC1CCN(Cc2nnnn2C2CCCC2)CC1 | 6.6µM | 0 | 0 | 0
CC(=O)Nc1nc(C)c(-c2csc(Nc3ccc(O)cc3)n2)s1 | ? | 2.6µM | 0 | 10µM
CCc1ccc(CNC(=O)c2ccc(OC3CCN(C(=O)COC)CC3)cc2)nc1 | 0 | 0 | 0 | -
O=C1C=C(c2ccc(O)cc2)C[C@@H](c2ccc(Cl)cc2)C1 | 2.3µM | 3.7µM | 0 | 0
COc1cccc(S(=O)(=O)NCc2ccc(C(=O)N3CCN(Cc4ccccc4)CC3)cc2)c1 | ? | 0 | 0 | 10µM
O=C(CN1CCC(n2cnc3cc(F)ccc32)CC1)Nc1ccccc1Br | 0 | ? | 0 | 0
Clc1ccc(CCNc2ncnc3nc[nH]c23)cc1 | ? | 0 | 0 | 10µM
C[C@]12C=CC(=O)N[C@@H]1CC[C@@H]1C2CC[C@]2(C)C(C(=O)Nc3cc(C(F)(F)F)ccc3C(F)(F)F)CC[C@@H]12 (stereo partly drawn) | 3.4µM | 4.8µM | - | -
CCCCNc1c(-c2ccc(OC)c(SC(C)CC)c2)nc2ccc(C)cn12 (stereo not drawn) | - | - | 0 | ?
Cc1ccn2c(Nc3ccccc3)c(-c3ccccn3)nc2c1 | 0 | 2.1µM | 0 | 8.9µM
O=C(Nc1nccs1)C1CC(=O)N(CCc2ccc(F)cc2)C1 (stereo not drawn) | 0 | 0 | 0 | 0
C=C(C)CSc1nnc(CCCCCNC(=O)OC(C)(C)C)o1 | 0 | 0 | 0 | ?
COc1cc(C(O)c2nc(-c3ccc(F)cc3OC)cs2)ccc1F (stereo not drawn) | - | - | 0 | -
SMILES | Pf growth 96h | Pf growth 48h | AMA1-RON2 inh | HCV inhibitor
Nc1nc(Cl)cc(N2CCCC2)n1 | 7.38µM | 0 | 0 | 0
CC(=O)N1CC(C)Oc2ccc(S(=O)(=O)NC(CC(=O)O)c3ccccc3C)cc21 (stereo not drawn) | 0 | 0 | 0 | 0
COc1ccc(C2C(C(=O)Nc3ccccc3)=C(C)Nc3nc(CCCO)nn32)cc1 (stereo not drawn) | 13µM | 0 | 0 | 0
COc1ccccc1/C=C/C1(C(=O)NC2CCCC2)CC(=O)N1c1ccccc1 (stereo not drawn) | ? | ? | 0 | 0
CCOC(=O)c1sc(=NC(=O)c2ccccc2)n(C)c1C | 0 | 0 | 0 | 0
Cc1nc(NCc2ccc(S(N)(=O)=O)cc2)c2c(C)c(C)sc2n1 | 0 | ? | 0 | 0
O=C(CN1C(=O)C2(OCCCO2)c2ccccc21)NCc1ccccc1 | 0 | 0 | 0 | 0
COc1ccc(-c2cc3ccccc3n2CC(O)Cn2nc(C)cc2C)cc1 (stereo not drawn) | 0 | 2.33µM | 0 | ?
O=C(O)CCCN1C(=O)c2ccc(Oc3cccc([N+](=O)[O-])c3)cc2C1=O | 0 | 0 | 0 | 0
